The record followed here is PubChem BioAssay (NCATS).

Test [1] is described as follows: qHTS of pediatric cancer cell lines to identify multiple opportunities for drug repurposing: Primary screen for DAOY cells (AID 1347090). Note: nearly all actives have a fitted effect of over 55% in size. Note: potency is the fitted concentration of half-maximal effect. The method in brief:
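Viability measured as metabolically active cells via CellTiter-Glo luminescence following 48 hours of compound exposure, 11-point dilutions in confirmatory testing. 500-1,000 cells/well plated 5 hours before dosing; controls were DMSO and 2.3 µM bortezomib.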
On the technique in general: In qHTS, concentration-response curves come from the screen itself.

Test [2] in a line: qHTS of pediatric cancer cell lines to identify multiple opportunities for drug repurposing: Primary screen for A673 cells (AID 1347092). Note: nearly all actives have a fitted effect of over 45% in size. Note: potency is the fitted concentration of half-maximal effect. The method in brief: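 Luminescence from CellTiter-Glo, taken after 15 min at room temperature, served as the proxy for metabolically active cells following 48 h treatment. Both potency and efficacy were taken from curves fitted to the titration data.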

Test [3] is described as follows: qHTS of pediatric cancer cell lines to identify multiple opportunities for drug repurposing: Primary screen for SK-N-MC cells (AID 1347093). Note: potency is the fitted concentration of half-maximal effect. In short, it runs like this:
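Metabolically active cells were quantified by ATP-dependent luminescence (CellTiter-Glo, 15 min at room temperature) following 48 h treatment. Cells had been plated at 500-1,000 per well and settled for 5 h beforehand.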

A short description of test [4]: qHTS of pediatric cancer cell lines to identify multiple opportunities for drug repurposing: Primary screen for BT-37 cells (AID 1347094). Note: potency is the fitted concentration of half-maximal effect. In short, it runs like this: (§1)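 Cells seeded at 500-1,000 cells/well in growth media, rested 5 hours at 37 degrees C, 5% CO2, then dosed; MIPE compounds at 11-point (from 0.78 nM) and NPC at 8-point (from 0.59 nM) final concentrations. Viability by CellTiter-Glo luminescence after 48 hours.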

A short description of test [5]: qHTS of pediatric cancer cell lines to identify multiple opportunities for drug repurposing: Primary screen for U-2 OS cells (AID 1347096). Note: nearly all actives have a fitted effect of over 50% in size. In short, it runs like this: (§2)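 Viability after 48 h compound treatment at 37C, 500-1,000 cells/well, read as ATP luminescence with CellTiter-Glo. Primary screens used 11-point (MIPE, 0.78 nM-46 µM) or 8-point (NPC, 0.59 nM-46 µM) final concentrations; follow-up screens used 11-point dilutions.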

Test [6] in a line: qHTS of pediatric cancer cell lines to identify multiple opportunities for drug repurposing: Primary screen for SK-N-SH cells (AID 1347098). Note: nearly all actives have a fitted effect of over 65% in size. Note: potency is the fitted concentration of half-maximal effect. The method in brief:
(§3)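 Cells (500-1,000/well) rested 5 h, then received compounds for 48 h; metabolically active cells were measured by CellTiter-Glo luminescence. Final concentrations spanned up to 46 µM (MIPE, 11-point) or 0.59 nM-46 µM (NPC, 8-point) in primary screens, 11-point in follow-ups.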

The nature of test [7]: qHTS of pediatric cancer cell lines to identify multiple opportunities for drug repurposing: Primary screen for NB1643 cells (AID 1347099). Note: nearly all actives have a fitted effect of over 50% in size. Note: potency is the fitted concentration of half-maximal effect. The method in brief:
as §1

Test [8] can be described thus: qHTS of pediatric cancer cell lines to identify multiple opportunities for drug repurposing: Primary screen for LAN-5 cells (AID 1347100). Note: potency is the fitted concentration of half-maximal effect. In short, it runs like this: as §2
Test [9] can be described thus: qHTS of pediatric cancer cell lines to identify multiple opportunities for drug repurposing: Primary screen for BT-12 cells (AID 1347101). Note: nearly all actives have a fitted effect of over 25% in size. Note: potency is the fitted concentration of half-maximal effect. In short, it runs like this: as §3
A short description of test [10]: qHTS of pediatric cancer cell lines to identify multiple opportunities for drug repurposing: Primary screen for Rh18 cells (AID 1347102). Note: nearly all actives have a fitted effect of over 65% in size. Note: potency is the fitted concentration of half-maximal effect. The method in brief:
as §2

Test [11] is described as follows: qHTS of pediatric cancer cell lines to identify multiple opportunities for drug repurposing: Primary screen for MG 63 (6-TG R) cells (AID 1347105). Note: nearly all actives have a fitted effect of over 50% in size. Note: potency is the fitted concentration of half-maximal effect. In short, it runs like this: as §1
Test [12] can be described thus: qHTS of pediatric cancer cell lines to identify multiple opportunities for drug repurposing: Primary screen for control Hh wild type fibroblast cells (AID 1347106). Note: nearly all actives have a fitted effect of over 55% in size. Note: potency is the fitted concentration of half-maximal effect. In short, it runs like this: as §2
Test [13] is described as follows: qHTS of pediatric cancer cell lines to identify multiple opportunities for drug repurposing: Primary screen for Rh30 cells (AID 1347107). Note: series mostly up to about 46 µM; nearly all actives have a fitted effect of over 75% in size. The method in brief: as §2
Test [14] is described as follows: qHTS of pediatric cancer cell lines to identify multiple opportunities for drug repurposing: Primary screen for RD cells (AID 1347104). Note: nearly all actives have a fitted effect of over 55% in size. Note: potency is the fitted concentration of half-maximal effect. The method in brief: as §1
Test [15] can be described thus: qHTS of pediatric cancer cell lines to identify multiple opportunities for drug repurposing: Primary screen for NB-EBc1 cells (AID 1347095). Note: potency is the fitted concentration of half-maximal effect. In short, it runs like this:
as §1

Test [16] can be described thus: qHTS of pediatric cancer cell lines to identify multiple opportunities for drug repurposing: Primary screen for Saos-2 cells (AID 1347097). Note: nearly all actives have a fitted effect of over 40% in size. Note: potency is the fitted concentration of half-maximal effect. The method in brief: as §1
The nature of test [17]: qHTS of pediatric cancer cell lines to identify multiple opportunities for drug repurposing: Primary screen for OHS-50 cells (AID 1347103). Note: nearly all actives have a fitted effect of over 40% in size. Note: potency is the fitted concentration of half-maximal effect. The method in brief: as §3
A short description of test [18]: qHTS of pediatric cancer cell lines to identify multiple opportunities for drug repurposing: Primary screen for Rh41 cells (AID 1347108). Note: nearly all actives have a fitted effect of over 70% in size. Note: potency is the fitted concentration of half-maximal effect. In short, it runs like this:
as §1

Inconclusive results are not listed. The source made the active and inactive calls. Calls come from the whole dose curve; as a rule, active = well fitted curve in the direction sought with a large enough effect; inconclusive = small, poorly fitted or top-dose-only effect, or another doubt; inactive = no such curve, though single readings can be large; an effect the other way counts as inactive or inconclusive.

On to `CC1CCN(c2cc(N3CCN(C)CC3)ccc2NC(=O)c2cc(C#N)c[nH]2)CC1`, for which the Potency result in test [1], in test [2], in test [3], in [4], in test [5] and in [7] was “inactive” in each case. The Potency result in test [8], in test [9], in [10], in [11], in test [12] and in test [13] was “inactive” throughout. Besides, in test [6], the Potency was 21.5 µM (active).
With `Cc1c(-c2cccc3c(CCCOc4cccc5ccccc45)c(C(=O)O)n(Cc4cccnc4)c23)c(COc2ccc(N3CCN([S+](=O)([O-])N(C)C)CC3)cc2)nn1C`, the Potency in [1] was 23.5 µM (active); in [2], 23.5 µM (active); in [7], 23.5 µM (active); in test [8] it was 20.9 µM (active); in test [14], 33.2 µM (active); in test [11], 23.5 µM (active). For the same compound, the Potency entry in [5], in test [6] and in test [12] was “inactive” each time.
For `OC(c1cc(C(F)(F)F)nc2c(C(F)(F)F)cccc12)C1CCCCN1` (stereo not drawn), the Potency entry in test [1], in [15], in test [7], in test [11], in test [12] and in [13] was “inactive” throughout. Moreover, the Potency in test [2] is 18.7 µM (active); in test [6] it was 34.1 µM (active).
With `COc1ccc2cc1Oc1ccc(cc1)C[C@H]1c3cc(c(OC)cc3CCN1C)Oc1c(OC)c(OC)cc3c1[C@H](C2)N(C)CC3`, the Potency is 18.7 µM (active) in test [1]; 23.5 µM (active) in [2]; 23.5 µM (active) in test [3]; 29.6 µM (active) in test [16]; 7.69 µM (active) in test [9]; 17.2 µM (active) in [17]. The Potency entry in [5], in [10] and in test [12] was “inactive” throughout.
Consider `O=C(CO)N1CCC(c2[nH]nc(-c3ccc(Cl)cc3)c2-c2ccncn2)CC1`, for which the Potency result in test [1], in test [2], in [3], in test [15], in test [5] and in test [7] was “inactive” throughout. Moreover, the Potency result in test [8], in test [9], in test [17], in [14], in test [11] and in [12] was “inactive” throughout.
As for `CCCC1OC2C[C@@H]3[C@H]4CCC5=CC(=O)C=C[C@]5(C)[C@H]4C(O)C[C@]3(C)[C@]2(C(=O)CO)O1` (stereo partly drawn), the Potency entry in test [1], in test [2], in [17], in test [14], in test [11] and in [12] was “inactive” throughout. The Potency in test [3] and in [7] was 20.9 µM (active) in each case.
Consider `COC(=O)Nc1ccc(-c2nc(N3CCOCC3)c3cnn(C4CCN(C(=O)OC)CC4)c3n2)cc1`, for which the Potency in test [1] is 1.87 µM (active); in [2] it was 0.59 µM (active); in [4] it was 0.122 µM (active); in test [16], 2.96 µM (active); in test [6], 0.0192 µM (active); in test [9], 0.611 µM (active). Further, the Potency in test [10] was 6.62 µM (active); in [17] it was 0.432 µM (active); in [14], 1.66 µM (active); in test [11], 0.469 µM (active); in [12], 0.0209 µM (active); in [18] it was 1.32 µM (active). For the same compound, in [13], the Potency result is “inactive”.
In the case of `COc1cc(F)c(C(C)C)cc1-c1ccc(C(F)(F)F)cc1CN1C(=O)O[C@H](c2cc(C(F)(F)F)cc(C(F)(F)F)c2)[C@@H]1C`, the Potency result in test [1], in [2], in test [5], in [16], in test [10] and in [14] was “inactive” each time. Moreover, the Potency result in test [11], in [12], in test [13] and in test [18] was “inactive” in each case. The Potency in test [15] was 14.8 µM (active); in test [8], 18.7 µM (active).
Turning to `CNC(=O)c1c(-c2ccc(F)cc2)oc2cc(N(CCO)S(C)(=O)=O)c(C3CC3)cc12`, the Potency in test [1] was 23.5 µM (active); in test [2], 23.5 µM (active); in test [17] it was 27.3 µM (active); in test [14], 29.6 µM (active); in test [18], 18.7 µM (active). In [13], the Potency result was “inactive”.
`Oc1cc(O)cc(C=Cc2ccc(O)c(O)c2)c1`: the Potency entry in test [1], in test [5] and in test [12] was “inactive” each time. For the same compound, the Potency in test [2] was 18.7 µM (active); in test [3], 5.26 µM (active); in test [15], 4.18 µM (active); in [7], 20.9 µM (active); in test [8] it was 13.2 µM (active); in test [9], 24.3 µM (active). Besides, the Potency in [17] is 19.3 µM (active).
For the compound `NC[C@H]1O[C@H](O[C@@H]2[C@@H](O)[C@@H](O[C@H]3O[C@H](CO)[C@@H](O)[C@H](N)[C@@H]3O)[C@H](N)C[C@@H]2N)[C@H](O)[C@@H](O)[C@H]1O`, the Potency entry in test [1], in test [2], in test [4], in test [15], in test [5] and in test [16] was “inactive” each time. The Potency result in [8], in test [9], in [10], in [17], in [14] and in test [11] was “inactive” in each case. For the same compound, the Potency result in test [12], in [13] and in test [18] was “inactive” in each case.
Take `NC1(C(=O)N[C@@H](CCO)c2ccc(Cl)cc2)CCN(c2ncnc3[nH]ccc23)CC1`: the Potency in test [1] is 14.8 µM (active); in test [2], 18.7 µM (active); in [3], 0.372 µM (active); in test [16] it was 5.9 µM (active); in [6], 30.4 µM (active); in test [8] it was 18.7 µM (active). Also, the Potency in test [10] was 2.35 µM (active); in test [11], 7.43 µM (active); in test [18], 0.743 µM (active). Also, the Potency result in test [12] is “inactive”.
Turning to `Cc1ccccc1C(C(=O)NC1CCCCC1)N(C(=O)CNc1ccc(C#N)cc1)c1cccc(F)c1` (stereo not drawn), the Potency entry in test [1], in test [2], in test [4], in test [5], in test [6] and in [7] was “inactive” each time. The Potency result in test [8], in test [9], in test [10], in test [14], in [11] and in test [12] was “inactive” in each case. Further, the Potency result in [13] and in test [18] was “inactive” throughout. Moreover, the Potency in [16] was 18.7 µM (active).
`Cc1cc(NC(=O)Nc2ccc(N(C)C)cc2)c2cc(F)cc(F)c2n1`: the Potency entry in test [1], in [2], in test [3], in [4], in test [5] and in [7] was “inactive” throughout. Moreover, the Potency result in test [10], in test [14], in test [11], in [12], in [13] and in test [18] was “inactive” each time.
Consider `CC(C)(O)CC(=O)NCCn1ccc2ncnc(Nc3ccc(Oc4cccc(C(F)(F)F)c4)c(Cl)c3)c21`, for which the Potency in test [1] is 0.469 µM (active); in [2], 0.372 µM (active); in [3], 0.743 µM (active); in [4], 24.3 µM (active); in test [6], 1.21 µM (active); in test [17] it was 30.6 µM (active). Moreover, the Potency in [14] is 18.7 µM (active). Further, the Potency entry in test [5] and in [12] was “inactive” throughout.
For the compound `CCOC(=O)c1c(CSc2ccccc2)n(C)c2cc(Br)c(O)c(CN(C)C)c12`, the Potency result in test [1], in test [2], in test [15], in test [5], in [11] and in test [12] was “inactive” in each case. Besides, in [17], the Potency was 27.3 µM (active).
